# The source made the active and inactive calls.
# Legend:
# [1] = tested on: Human papillomavirus type 1a protein E7 (residues 44-93); assay: HPV1a E7 fragment binders on microarrays, primary screen, biochemical, small-molecule microarray, residues 44-93, 635 nm fluorescence (AID 1108); details: small-molecule microarray binding, fluorescence 635 nm; higher = more signal;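 further: E7 fragment applied at 1 µg/mL in TBST for 1 h at 4 C; score combines spot fluorescence with its signal to noise ratio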
# [2] = modulators of HCV replicon luciferase signal, primary screen, HCV replication inhibitor project, Huh7 cells, luciferase reporter (AID 1109); details: 48 h, higher = more signal;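 further: huh7 hepatoma cells harbouring a luciferase neomycin HCV replicon reporter; luciferase luminescence as measure of HCV replicon replication; test concentration not given here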
# [3] = biological target: Left-right determination factor 2 (Homo sapiens) (UniProt O00292); assay: LEFTY2 binders on small-molecule microarrays, primary screen, biochemical, small-molecule microarray, 635 nm fluorescence scan (AID 1110); details: LEFTY2 binding, higher = more signal
# [4] = biological target: Calmodulin-1 (Homo sapiens) (UniProt P0DP23); assay: CALM1 binders on microarrays, EGTA buffer, profiling panel, biochemical, small-molecule microarray, Cy5-labelled CALM1 (AID 1111); details: Cy5-CALM1 binding fluorescence, higher = more signal;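 further: labelled calmodulin applied in Tris saline Tween buffer holding calcium plus EGTA and DTT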
# [5] = biological target: Calmodulin-1 (Homo sapiens) (UniProt P0DP23); assay: calcium-bound CALM1 binders on microarrays, profiling panel, artefact control for SMM control-protein annotation, biochemical, small-molecule microarray, Cy5-labelled CALM1, plus calcium (AID 1112); details: Cy5-CALM1 binding fluorescence, higher = more signal;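 further: score merges spot fluorescence with signal to noise from triplicate slides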
# [6] = small-molecule microarray binders of probe aWnt5a, primary screen, biochemical, biotinylated probe, 635/667 nm fluorescence (AID 1113); details: higher = more signal;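 further: score merges 667 nm fluorescence intensity with signal-to-noise per printed feature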
# [7] = small-molecule microarray binders of probe aShh, primary screen, biochemical, biotinylated probe, 635/667 nm fluorescence (AID 1114); details: higher = more signal;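 further: probe is biotin-labelled aShh protein from a stem cell growth factor screen; measures binding of labelled protein to compounds printed on the slide; score merges feature fluorescence at 667 nm with signal-to-noise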
# [8] = small-molecule microarray binders of probe aNog, primary screen, biochemical, biotinylated probe, 635/667 nm fluorescence (AID 1115); details: higher = more signal;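 further: probe is biotinylated aNog protein used at 0.15 µg/mL for 1 h at 4 C; z-score combines 667 nm fluorescence of each spot with its signal to noise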
# [9] = biological target: Torsin-1A-interacting protein 1 (Homo sapiens) (UniProt Q5JTV8); assay: LAP1 binders from COS7 cell lysate, primary screen, small-molecule microarray, 635/667 nm fluorescence (AID 1116); details: COS7-hLAP1 lysate binding, 635 nm fluorescence, higher = more signal
# [10] = biological target: Alpha-bungarotoxin (Bungarus multicinctus) (UniProt P60615); assay: alpha-bungarotoxin binders on microarray, profiling panel, artefact control for SMM control protein annotation, biochemical, small-molecule microarray, Alexa647 label, 635/667 nm fluorescence (AID 1117); details: alpha-BTX-A647 binding fluorescence, higher = more signal
# Albumin (Bos taurus) = Albumin (Bos taurus) (UniProt P02769); assay: bovine serum albumin binders on microarray, profiling panel, artefact control for SMM control protein annotation, biochemical, small-molecule microarray, Alexa647 label, 635/667 nm fluorescence (AID 1118); details: BSA-A647 binding, fluorescence 635 nm, higher = more signal;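 further: score merges 667 nm emission intensity and signal-to-noise per printed compound spot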
# [11] = small-molecule microarray binders of probe aXIP, primary screen, biochemical, NeuroSMM set, 635/667 nm fluorescence (AID 1119); details: higher = more signal, called active from +8 up or from −8 down;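 further: probe is the protein aXip251-270 applied at 1 µg/mL to compound-printed slides; binding of probe to printed compounds measured as 667 nm fluorescence plus signal to noise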
# [12] = small-molecule binders of probe aNOTCH3, primary screen, biochemical, small-molecule microarray, 635/667 nm fluorescence (AID 1120); details: higher = more signal;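 further: probe is a biotin-tagged antibody raised against NOTCH3 rather than NOTCH3 protein; score merges spot fluorescence near 667 nm with spot signal to noise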
# [13] = small-molecule binders of probe aNOTCH2, primary screen, biochemical, small-molecule microarray, 635/667 nm fluorescence (AID 1121); details: higher = more signal;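 further: score merges feature fluorescence read at 667 nm with its signal to noise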
# [14] = biological target: Carbonic anhydrase 2 (Homo sapiens) (UniProt P00918); assay: CAII small-molecule binders, profiling panel, biochemical, small-molecule microarray, Alexa647-labelled CAII (AID 1122); details: CAII-A647 binding fluorescence, higher = more signal
# [15] = COS7 lysate on small-molecule microarray, probe aHis, 635 nm (AID 1123); details: COS7 cell lysate, fluorescence, higher = more signal;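 further: z-score combines 667nm fluorescence intensity with signal-to-noise per printed compound spot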
# [16] = compound binding in COS7 lysate, probe aLAP1, primary screen, cell lysate, small-molecule microarray (AID 1124); details: probe aLAP1, fluorescence, higher = more signal;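 further: lysate comes from COS7 cells expressing LAP1 and is applied at 0.3 µg/mL; score merges spot fluorescence near 667 nm with signal-to-noise over triplicate slides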
# Sam68 (KHDRBS1) = assay: Sam68 small-molecule binders, primary screen, biochemical, small-molecule microarray, 635 nm fluorescence (AID 1125); details: small-molecule microarray binding, higher = more signal;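 further: score merges 667 nm channel intensity with signal to noise over triplicate slides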
# [17] = tested on: Chordin-like protein 2 (CHRDL2); assay: CHRDL2 small-molecule binders, primary screen, biochemical, small-molecule microarray, 635 nm fluorescence (AID 1126); details: small-molecule microarray binding, fluorescence 635 nm; higher = more signal;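 further: printed compound slides probed with Chrdl2 protein at 4 µg/mL for 1 h at 4 C; score merges 667 nm emission intensity with signal to noise over three replicate slides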
# [18] = biological target: Concanavalin-A (Canavalia ensiformis) (UniProt P02866); assay: ConA small-molecule binders, primary screen, artefact control for SMM control protein annotation, biochemical, small-molecule microarray, Alexa647 label, 635 nm (AID 1127); details: ConA-A647 binding fluorescence, higher = more signal;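 further: z combines 667 nm emission intensity with signal-to-noise across three replicate slides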
# Chain of Concanavalin-A (Canavalia ensiformis) (P02866 whole entry, looked up): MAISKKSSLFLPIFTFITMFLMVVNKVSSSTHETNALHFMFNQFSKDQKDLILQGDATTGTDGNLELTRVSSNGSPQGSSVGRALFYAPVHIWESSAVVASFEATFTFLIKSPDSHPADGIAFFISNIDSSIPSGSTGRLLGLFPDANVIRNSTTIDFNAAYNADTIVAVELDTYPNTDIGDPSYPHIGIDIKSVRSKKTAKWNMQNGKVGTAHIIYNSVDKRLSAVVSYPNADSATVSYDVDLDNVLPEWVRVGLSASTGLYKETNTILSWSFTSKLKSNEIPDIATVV
# Chain of Left-right determination factor 2 (Homo sapiens) (O00292 whole entry, looked up): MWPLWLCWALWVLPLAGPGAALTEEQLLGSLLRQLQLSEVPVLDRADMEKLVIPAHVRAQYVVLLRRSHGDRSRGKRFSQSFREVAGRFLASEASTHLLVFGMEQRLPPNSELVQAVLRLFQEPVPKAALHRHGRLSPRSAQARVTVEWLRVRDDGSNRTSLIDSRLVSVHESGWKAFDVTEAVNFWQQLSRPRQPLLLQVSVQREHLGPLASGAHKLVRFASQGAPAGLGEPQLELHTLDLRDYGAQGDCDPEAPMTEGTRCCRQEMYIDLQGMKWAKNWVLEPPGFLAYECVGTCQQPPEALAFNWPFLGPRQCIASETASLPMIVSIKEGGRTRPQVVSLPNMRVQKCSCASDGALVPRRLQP
# Chain of Albumin (Bos taurus) (P02769 whole entry, looked up): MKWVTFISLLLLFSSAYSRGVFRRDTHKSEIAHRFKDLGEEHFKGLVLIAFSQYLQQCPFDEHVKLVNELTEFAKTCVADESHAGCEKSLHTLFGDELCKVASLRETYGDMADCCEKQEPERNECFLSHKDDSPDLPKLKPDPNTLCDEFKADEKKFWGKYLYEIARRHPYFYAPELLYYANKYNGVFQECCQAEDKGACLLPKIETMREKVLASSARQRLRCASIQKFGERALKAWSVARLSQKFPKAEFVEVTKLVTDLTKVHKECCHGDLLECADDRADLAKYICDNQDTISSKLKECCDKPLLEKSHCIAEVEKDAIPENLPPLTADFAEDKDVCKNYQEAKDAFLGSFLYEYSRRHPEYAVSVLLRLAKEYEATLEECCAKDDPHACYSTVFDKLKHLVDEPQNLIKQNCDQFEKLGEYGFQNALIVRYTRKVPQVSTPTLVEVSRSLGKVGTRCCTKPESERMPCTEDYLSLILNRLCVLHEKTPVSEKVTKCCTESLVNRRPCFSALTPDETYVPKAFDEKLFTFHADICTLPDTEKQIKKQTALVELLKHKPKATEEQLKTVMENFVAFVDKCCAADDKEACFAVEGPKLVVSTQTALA
# Chain of Torsin-1A-interacting protein 1 (Homo sapiens) (Q5JTV8 whole entry, looked up): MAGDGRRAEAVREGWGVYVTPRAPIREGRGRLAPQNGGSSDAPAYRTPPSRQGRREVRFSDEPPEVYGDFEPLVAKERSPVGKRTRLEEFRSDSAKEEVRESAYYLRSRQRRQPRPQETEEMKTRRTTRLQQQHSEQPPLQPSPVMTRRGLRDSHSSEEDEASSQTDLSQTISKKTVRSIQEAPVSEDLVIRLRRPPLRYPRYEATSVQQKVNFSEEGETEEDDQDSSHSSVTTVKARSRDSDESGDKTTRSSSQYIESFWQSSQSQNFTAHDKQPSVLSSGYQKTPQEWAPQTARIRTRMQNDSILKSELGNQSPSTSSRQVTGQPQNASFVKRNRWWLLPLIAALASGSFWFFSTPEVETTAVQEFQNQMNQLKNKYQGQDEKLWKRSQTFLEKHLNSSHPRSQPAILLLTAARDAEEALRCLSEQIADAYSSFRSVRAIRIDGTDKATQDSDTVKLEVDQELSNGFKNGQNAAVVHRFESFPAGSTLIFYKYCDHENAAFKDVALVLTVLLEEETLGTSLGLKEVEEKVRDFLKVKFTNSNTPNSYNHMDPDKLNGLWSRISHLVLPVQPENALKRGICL
# Chain of Alpha-bungarotoxin (Bungarus multicinctus) (P60615 whole entry, looked up): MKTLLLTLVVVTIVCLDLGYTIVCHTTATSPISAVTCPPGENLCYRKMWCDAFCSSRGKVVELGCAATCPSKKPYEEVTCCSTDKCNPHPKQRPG
Compound,composite z-score [1],z-score [2],composite z-score [3],composite z-score [4],composite z-score [5],composite z-score [6],composite z-score [7],composite z-score [8],composite z-score [9],composite z-score [10],composite z-score (Albumin (Bos taurus)),composite Z-score [11],composite z-score [12],composite z-score [13],composite z-score [14],composite z-score [15],composite z-score [16],composite z-score (Sam68 (KHDRBS1)),composite z-score [17],composite z-score [18]
O=C1O[C@@H](c2ccccc2)[C@@H](c2ccccc2)N2[C@@H](c3ccc(O)cc3)[C@]3(C(=O)Nc4ccc(C#CC5=CCCCC5)cc43)[C@@H](C(=O)N3CCN(c4ncccn4)CC3)[C@H]12,1.17,-1.9,0.333,1.19,-0.581,-0.0459,0.0756,-0.14,0.951,0.862,0.475,0.131 (inactive),-0.0328,-0.111,0.573,1.72,0.299,1.29,0.363,1.11
COCC(=C=CC[C@H](O)c1ccc(OCCO)cc1)C[C@H](O)COCc1ccccc1,0.486,-0.313,0.32,-0.0904,-0.847,-0.0718,-0.279,-0.302,1.52,0.439,0.589,0.0082 (inactive),-0.123,-0.14,0.561,1.07,0.476,0.703,0.538,0.654
COCCOC(=O)N1C(=O)[C@@]2(c3cc(C#CC4=CCCCC4)ccc31)[C@H](C(=O)N1CCN(c3ncccn3)CC1)[C@H]1C(=O)O[C@H](c3ccccc3)[C@H](c3ccccc3)N1[C@@H]2c1ccc(O)cc1,0.683,-1.46,0.557,0.951,0.727,-0.0685,0.258,0.0234,1.28,1.45,0.649,0.215 (inactive),0.061,-0.0304,0.541,1.09,0.615,1.29,0.204,1.13
COc1ccc([Si](C)(C)[C@H]2[C@H](CCO)O[C@@]3(C(=O)N(Cc4cccc(N5CCCCC5=O)c4)c4ccccc43)[C@@H]2C)cc1,1.25,-5.07,1,0.557,0.388,-0.0919,0.149,0.304,0.753,1.22,0.378,0.299 (inactive),-0.0984,-0.148,0.394,1.31,0.264,1.15,0.769,1.1
C=CCOC(=O)[C@@H]1[C@H]2C(=O)O[C@H](c3ccccc3)[C@H](c3ccccc3)N2[C@H](c2ccc(OCCOC(=O)[C@H]3C[C@H]4C(=O)N[C@@H](CCCC[N+](C)(C)C)C(=O)N4[C@H]3c3ccc(O)cc3)cc2)[C@@]12C(=O)Nc1ccc(I)cc12,0.505,-0.908,1.05,1.64,-0.116,0.0101,0.147,-0.0927,1.49,1.89,-0.914,4.1 (inactive),0.147,-0.0843,0.534,2.74,0.577,1.3,1.16,1.19
[N-]=[N+]=NCc1ccccc1C[C@@]1(C(N)=O)N=C(c2ccc(OCCCO)cc2)O[C@@H]1c1ccccc1CN=[N+]=[N-],1.43,-1.55,0.144,1.37,0.693,-0.0236,0.19,1.08,0.623,0.689,0.757,1.22 (inactive),0.105,-0.0386,0.549,1.5,0.383,1.29,-0.464,0.792
CC(C)N1C(=O)[C@@]2(c3ccc([N+](=O)[O-])cc3)CC(=O)N(C3CCCCC3)[C@@H]2c2ccc(CO)cc21,-0.242,0.711,0.11,-0.561,-0.593,-0.1,-0.0553,-0.305,0.214,0.329,-0.545,0.633 (inactive),-0.215,-0.12,0.222,-0.0857,0.398,0.123,0.208,0.684
[N-]=[N+]=Nc1ccccc1[C@@H]1OC(c2ccc(OCCCO)cc2)=N[C@]1(CCS(=O)(=O)c1ccccc1)C(=O)NCCN1CCOCC1,1.47,-0.485,0.382,0.03,0.0093,0.0814,0.337,0.675,1.26,0.737,0.734,0.131 (inactive),0.178,-0.0267,0.485,2.71,0.21,1.29,-0.22,0.478
CN1C(=O)C2C=CC(C(O)C3CCCCC3)N(N3CCCCC3)C2C1=O (stereo not given),1.47,-0.306,0.194,0.407,-0.331,0.164,0.109,1.31,1.4,1.66,0.92,1.56 (inactive),0.196,0.0019,0.663,2.48,0.794,1.3,0.0449,0.927
COCCOC(=O)N1C(=O)[C@@]2(c3cc(C#Cc4ccc(OC)cc4)ccc31)[C@H](C(=O)N1CCCCCCC1)[C@H]1C(=O)O[C@H](c3ccccc3)[C@H](c3ccccc3)N1[C@@H]2c1ccc(O)cc1,1.36,-0.949,0.505,0.172,0.184,-0.0239,0.603,1.18,0.604,0.723,-0.617,0.527 (inactive),0.807,0.0137,0.168,0.234,0.421,1.15,0.643,0.692
CC(CO)N1C(=O)[C@@H]2C3C(=O)OCCC/C=C\[C@H]3OC23C=CCN(Cn2nnc4ccccc42)C(=O)[C@@H]13 (stereo not given in full),-1.01,-0.456,-0.214,-0.45,-0.205,-0.152,-0.0553,-0.196,-0.718,-0.559,0.717,0.323 (inactive),-0.192,-0.14,0.869,-0.202,-0.237,-1.07,0.034,-1.01

# From PubChem BioAssay
